Experimental findings from the supplement of paper PMC7726561 are described below.

The full ranking holds about 1,400 sequences; the median of “thermal melting temperature (Tm) of peptide-HLA complex” is about 60, and the lowest 2% start at about 45. Only a selection was taken, and the lowest values are over-represented in it overall.
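Note: lysates heated 10 min at 37–73 °C, complexes pulled down with pan-HLA I antibody, peptide signal by DIA-MS relative to 37 °C, Tm where half the complex is unfolded.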

For the test, the target named is HLA-B*07:02. Briefly: thermal melting temperature (Tm) of peptide-HLA complex; higher = more thermostable pHLA complex. The settings on record: C1R-B*07:02.
On to LPSKEHVDVI, for which the thermal melting temperature is 44.8 °C.

The sequence IPRPDGIEW registered a thermal melting temperature of 58.4 °C.

In turn, LPKDQGITL gave a thermal melting temperature of 61.7 °C.

Regarding APRSVAVSSI, the thermal melting temperature amounted to 59.4 °C.

The sequence MPSASRVILL came in with a thermal melting temperature of 62.7 °C.

The sequence FPQHTIASL came in with a thermal melting temperature of 58.7 °C.

IVDSARSIL registered a thermal melting temperature of 57.8 °C.

NVRPPNTAL yielded a thermal melting temperature of 56.8 °C.

RPGWLTVSL: the thermal melting temperature stood at 59.2 °C.

Regarding HPAGPRTVF, the thermal melting temperature is 59.1 °C.

SPVLRNFTF had a thermal melting temperature of 41.7 °C.

As to HPISNNNSL, the thermal melting temperature was 41.6 °C.

With SPRTPVSPVKF, the thermal melting temperature turned out to be 59.3 °C.

Sequence MPKLRVLEL yielded a thermal melting temperature of 57.1 °C.

In the case of YPNERFELL, the thermal melting temperature stood at 63.1 °C.

The sequence VARPLSTAL came in with a thermal melting temperature of 59.6 °C.

Consider APSGGRLLSA, for which the thermal melting temperature came out at 60.1 °C.

The sequence SPASRSISLL had a thermal melting temperature of 57.1 °C.

KPRPIIPML returned a thermal melting temperature of 60.7 °C.

In turn, LPRTPSYSI registered a thermal melting temperature of 62.1 °C.

In turn, LPTSPGPAL registered a thermal melting temperature of 40.6 °C.

The sequence RPFFPLTATL came in with a thermal melting temperature of 49.6 °C.

Consider KPNHTLVLL, for which the thermal melting temperature is 59.2 °C.

Sequence QPATPGLGM showed a thermal melting temperature of 57 °C.

The sequence SPHPGLLL showed a thermal melting temperature of 61 °C.

In turn, NPMVTGTSV gave a thermal melting temperature of 56.3 °C.

On to LPRPWSVPPL, for which the thermal melting temperature turned out to be 60 °C.
